Experimental data taken from the supplement of paper PMC9334596.
“And” between values parts separate entries of the source, which are not always exact repeats. Equal values may be shown once. Over roughly 5,300 compounds, “PER2::LUC luminescence relative to vehicle control” has its median near 0.96; the highest 2% begin near 1.3. Shown is part of a subset that was picked to be rich in the highest values.

System: mPer2Luc MEF
Assay: PER2::LUC luminescence relative to vehicle control (fold of vehicle); higher = higher PER2::LUC reporter signal
Conditions: 10 µM
Method in brief: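 The reported values are PER2::LUC luminescence as fold of vehicle control in mouse embryonic fibroblasts carrying the mPer2Luc reporter. Cells were seeded at ~3000 per well in 384-well plates in DMEM with 10% FBS at 37 °C and 5% CO2, and compounds were added at 10 μM 48 h later. ONE-Glo luminescence was read 24 h and 30 h after treatment.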

Row | SMILES | PER2::LUC luminescence (time after treatment 24 h) | PER2::LUC luminescence (time after treatment 30 h)
1 | O=[N+]([O-])c1cc(C(F)(F)F)cc([N+](=O)[O-])c1NNC(=S)Nc1ccc(F)cc1 | 0.67 | 0.671
2 | CC(=O)c1ccc(S(=O)(=O)NC(=O)NC2CCCCC2)cc1 | 1.02 | 0.908
3 | CNC(=S)NCCSCc1[nH]cnc1C | 1.06 | 1.06
4 | CN(C)c1ccc2c(c1)OC(N)=C(C#N)C2c1cccc(C(F)(F)F)c1 (stereo not given) | 1.04 | 1
5 | COc1ccc(C(=O)c2ccccc2C(=O)O)c(O)c1 | 1.19 | 0.841
6 | CCCCN1CCCC1CNC(=O)c1cc(C#N)c2ccccc2c1OC (stereo not given) | 1 | 1.58
7 | O=C(/C=C/c1ccccc1)c1ccc(O)cc1O | 1.21 | 1.43
8 | C[N+](C)(C)C[C@H](O)CC(=O)O | 0.959 | 0.919
9 | O=C(c1ccc2c(c1)OCO2)N1CCCCC1 | 1 | 0.843
10 | COc1ccnc(C[S+]([O-])c2nc3cc(OC(F)F)ccc3[nH]2)c1OC (stereo not given) | 0.944 and 1.32 | 1.01 and 0.991
11 | Cc1oncc1C(=O)Nc1ccc(C(F)(F)F)cc1 | 1.35 | 1.82
12 | O=C1C[C@@H](c2ccccc2)Oc2cc(O)cc(O)c21 | 1.07 | 1.08
13 | COc1cc(N2CCOCC2)ccc1NC(=O)c1csc(-c2cccnc2)n1 | 0.906 | 1.02
14 | N#Cc1cccc2sc(C(=O)N=C(N)N)cc12 | 1.02 | 1.08
15 | NC1CCN(O)C1=O (single isomer, unassigned; (-)) | 1.08 | 1.01
16 | CC[C@@H](C)[C@@H](O)[C@H](C)C(=O)[C@H](C)/C=C(\C)C[C@H](C)[C@@H]1OC(=O)[C@H]1CC | 1.06 | 0.925
17 | COc1ccc(CCN2CN=C(SCc3ccc(Cl)cc3)NC2)cc1OC | 0.912 | 0.83
18 | Cn1nnc(-c2ccc(-c3ccc(N4C[C@@H](CO)OC4=O)cc3F)cn2)n1 | 1.01 | 1.09
19 | COc1cccc(NC(=O)/C=C/c2ccc(Cl)cc2)c1 | 1.39 | 1
20 | Clc1cccc(COc2cncc(N3CCNCC3)n2)c1 | 0.246 | 0.301
21 | COc1ccc(C(=O)c2ccc(C)cc2)c(O)c1 | 1.02 and 1.29 | 1.55 and 1.57
22 | CC(=O)Oc1ccc(O)cc1 | 0.907 | 1.01
23 | CC(C)NCC(O)COc1ccc(CC(N)=O)cc1 (stereo not given) | 1.26 | 1.06

Row | SMILES | PER2::LUC luminescence (time after treatment 24 h) | PER2::LUC luminescence (time after treatment 30 h)
24 | COc1ccccc1-c1nc(-c2ccccn2)no1 | 0.948 | 0.943
25 | COc1ccc2c(c1)OCc1c-2oc2cc(OC)ccc12 | 1.52 | 1.8
26 | Cc1nc(C(=O)N2CCC[C@H]2Cc2nnc(-c3ccccc3)o2)c(-c2ccccc2F)s1 | 1.06 | 0.881
27 | OC[C@H]1O[C@H](O[C@H]2C(O)[C@@H](O)[C@@H](OC[C@H]3O[C@@H]4O[C@H]5[C@H](O)[C@@H](O)[C@@H](O[C@H]6[C@H](O)[C@@H](O)[C@@H](O[C@H]7[C@H](O)[C@@H](O)[C@@H](O[C@H]8[C@H](O)[C@@H](O)[C@@H](O[C@H]9[C@H](O)[C@@H](O)[C@@H](O[C@H]%10[C@H](O)[C@@H](O)[C@@H](O[C@H]3[C@H](O)[C@H]4O)O[C@@H]%10CO)O[C@@H]9CO)O[C@@H]8CO)O[C@@H]7CO)O[C@@H]6CO)O[C@@H]5CO)O[C@@H]2CO)[C@H](O)[C@@H](O)[C@@H]1O (stereo not given in full) | 1.08 | 1.06
28 | CC(C)COC(=O)c1ccc(N)cc1 | 1.34 | 1.43
29 | O=C(Nc1ccc(C(F)(F)F)cn1)c1cccc2cccnc12 | 1.02 | 1.03
30 | COC(=O)C(O)CCn1cnc2c(N)ncnc21 (stereo not given) | 0.95 | 0.999
31 | O=C(O)c1ccc2cc(-c3ccc(O)c(C45CC6CC(CC(C6)C4)C5)c3)ccc2c1 | 1.59 | 1.63
32 | CC(=O)Nc1ncc([N+](=O)[O-])s1 | 1.33 and 1.09 | 0.865 and 1.09
33 | COc1ccc2cc([C@@H](C)C(=O)O)ccc2c1 | 1 | 1.05
34 | COc1ccc2[nH]c([S+]([O-])Cc3ncc(C)c(OC)c3C)nc2n1 (stereo not given) | 0.776 | 1.01
35 | CCCCOc1ccc(C(=O)Nc2ccc(F)cc2F)cc1 | 1.29 | 1.34
36 | CC1(O)CCC(C(C)(C)O)CC1 (stereo not given) | 0.901 and 0.99 | 0.986 and 0.688
37 | O=c1cc(-c2ccccc2)oc2c(O)c(O)ccc12 | 0.582 | 0.632
38 | COC(=O)CC1CC(c2ccc(O)cc2)=NO1 (stereo not given) | 1.51 | 1.75
39 | CCC(C(=S)O[C@]12CCC[C@H](CC1)N2C)c1ccccc1 (stereo not given in full) | 0.715 | 0.77
40 | CC1=CC(=O)C(C(C)C)=C/C1=N/OC(=O)c1ccccc1C | 1.11 | 0.994
41 | CCCCc1ccc(NC(C)=O)c(C)c1 | 1.1 | 1.05
42 | O=C(Nc1cccc(NC(=O)c2cccc(O)c2O)c1)c1cccc(O)c1O | 0.916 | 1.34
43 | COc1ccc(-c2nc3cc(F)ccc3s2)cc1OC | 1.5 | 1.52
44 | CC(C)c1onc(-c2c(Cl)cccc2Cl)c1COc1ccc(/C=C/c2cccc(C(=O)O)c2)c(Cl)c1 | 1.86 | 2.03
45 | CC(=O)NC[C@H]1CN(c2ccc(-c3ccc(CNCc4cnn[nH]4)cc3)c(F)c2)C(=O)O1 | 1.03 | 1.09
46 | CCN(CC)CCNC(=O)c1ccc(N)cc1 | 1.11 | 1.27

Row | SMILES | PER2::LUC luminescence (time after treatment 24 h) | PER2::LUC luminescence (time after treatment 30 h)
47 | NC1(C(=O)O)C[C@@H](C(=O)O)[C@H](C(=O)O)C1 (racemic) | 0.98 | 0.892
48 | C/C=C/C(=O)N1C(=O)OC[C@@H]1Cc1ccccc1 | 0.864 | 0.846
49 | CSc1ccc(OCc2ncc([N+](=O)[O-])n2C)cc1 | 1.41 | 1.31
50 | O=C1CCC(c2ccccc2)(C2CCN(Cc3ccccc3)CC2)C(=O)N1 (stereo not given) | 0.825 | 0.82
51 | CC1=CC[C@@]2(C)CC[C@@](O)(C(C)C)[C@@H]2[C@@H](OC(=O)c2ccc(O)cc2)C1 | 1.08 | 1.15
52 | CCCCN(CCCC)CCCOC(=O)c1ccc(N)cc1 | 0.966 | 0.832
53 | O=C1C[C@@H](c2ccc(O)c(O)c2)Oc2cc(O)cc(O)c21 | 0.983 | 1.05
54 | COc1ccc(SC(=O)N[C@@H](CCC(=O)O)C(=O)O)cc1 | 0.852 | 0.909
55 | Cn1cc(-c2ccc3nnc(Sc4ccc5nn(C)cc5c4)n3n2)cn1 | 0.782 | 0.785
56 | O=[N+]([O-])c1cn(CCN2CCOCC2)cn1 | 0.977 | 0.974
57 | CC1(C)C2CCC1(C(=O)O)C(=O)C2 (stereo not given) | 0.998 | 0.954
58 | CC(C(=O)O)c1ccc(-c2ccccc2)c(F)c1 (stereo not given) | 1.15 | 1.06
59 | CNc1ncnc2c1ncn2[C@H]1C[C@H](O)[C@@H](CO)O1 | 1.04 | 0.963
60 | CS(=O)(=O)c1cc(F)cc2c3c(n(Cc4ccc(Cl)cc4)c12)[C@@H](CC(=O)O)CC3 | 1.13 | 1.09
61 | COC(=O)[C@@H]1OC(=O)C2OC23[C@@]1(C)CCC1[C@@]2(C)CCC(=O)C(C)(C)C2C[C@@H](OC(C)=O)[C@]13C (stereo not given in full) | 0.9 | 0.921
62 | COc1cccc(-c2cc(=O)c3ccccc3o2)c1N | 0.951 | 0.985
63 | CCCCC(CC)COC(=O)C(C#N)=C(c1ccccc1)c1ccccc1 (stereo not given) | 1.01 and 1.15 | 1.08 and 1.14
64 | O=C1c2ccccc2C(=O)c2oc(-c3ccccc3)nc21 | 1.15 | 0.538
65 | NC[C@H]1CC[C@H](C(=O)Oc2ccc(CCC(=O)O)cc2)CC1 | 0.828 | 0.901
66 | CC1(C)[C@@H](O)CC[C@]2(C)[C@H]3C(=O)C=C4[C@H]5C[C@@](C)(C(=O)O)CC[C@]5(C)CC[C@@]4(C)[C@]3(C)CC[C@@H]12 | 0.97 | 0.899
67 | S=C(Nc1ccccc1)Nc1nccs1 | 1.46 | 1.58
68 | COc1ccc(-c2coc3c(OC)c(OC)cc(O)c3c2=O)cc1 | 1.01 | 1.13
69 | CC(Oc1ccccc1)C(=O)N[C@@H]1C(=O)N2[C@@H]1SC(C)(C)[C@@H]2C(=O)O (stereo not given in full) | 1.02 | 0.902

Row | SMILES | PER2::LUC luminescence (time after treatment 24 h) | PER2::LUC luminescence (time after treatment 30 h)
70 | O=C1/C(=C/c2cccs2)CC/C1=C\c1cccs1 | 1.07 | 1.01
71 | O=C(CS(=O)(=O)Cc1ccccc1)N1CCOCC1 | 0.841 | 0.781
72 | COc1ccc(C(=O)c2ccccc2O)c(O)c1 | 1.02 | 1.04
73 | CCCN(CCC)S(=O)(=O)c1ccc(C(=O)O)cc1 | 0.832 | 0.861
74 | CCN(CC)CCNC(=O)c1cc(S(C)(=O)=O)ccc1OC | 0.984 | 0.88
75 | O=C(c1ccc(OCCCc2c[nH]cn2)cc1)C1CC1 | 1.09 and 1.51 | 1.33 and 1.29
76 | O=c1cc(-c2ccc(O)cc2)oc2cc(O[C@@H]3O[C@H](CO)[C@@H](O)[C@H](O)[C@H]3O)cc(O)c12 | 1.22 | 1.43
77 | C/C=C\c1ccc(OC)cc1 | 1 | 1.03
78 | c1ccc2[nH]ncc2c1 | 0.963 | 0.985
79 | CC(C)(O)c1ccc2c(c1)ncn2-c1cccc(-c2ccccc2C#N)c1 | 0.829 | 0.89
80 | CCCCCCCCOC(=O)C=Cc1ccc(OC)cc1 | 1.04 | 1.09
81 | COc1cc(-c2coc3cc(O[C@@H]4O[C@H](CO)[C@@H](O)[C@H](O)[C@H]4O)c(OC)c(O)c3c2=O)cc(O)c1OC | 0.773 | 1.31
82 | NC(=O)C[n+]1cccc(C(=O)O)c1 | 1.18 | 1.08
83 | CC1=CC(=O)C2=C(C)CC[C@@H]3[C@H](OC(=O)[C@H]3C)[C@@H]12 | 0.959 | 0.978
84 | CC1CCC(C(C)C)C(O)C1 (racemic) | 1.02 | 1.25
85 | O=c1cc(-c2ccc(O)c(O)c2)oc2cc(O)cc(O)c12 | 1.01 | 1.1
86 | COc1ccc2cc(CCC(C)=O)ccc2c1 | 1.75 | 1.7
87 | O=C(/C=C/C=C/c1ccc2c(c1)OCO2)N1CCCCC1 | 1.5 | 1.42
88 | Cc1cc(=O)oc2cc(O)ccc12 | 1.01 and 1.08 and 0.784 | 0.94 and 0.807 and 0.997
89 | COc1cc(N(C)CCN(C)C)c(N)cc1Nc1nccc(-c2cn(C)c3ccccc23)n1 | 0.57 | 0.54
90 | COC(=O)CNC(=O)C(=O)OC | 0.922 | 0.99
